# Laboratory results published in the supplement of paper PMC11732987, “Enantioselective OTUD7B fragment discovery through chemoproteomics screening and high-throughput optimisation” (Communications Chemistry, 2025).
# Unmarked numbers belong to inactive results.
# Assays:
# Experiment in all cases: log2 ratio of Biotin-Ahx-Ub-VS probe labelling (fragment/DMSO); higher = less target engagement (more negative = stronger competition), active = hit call of the paper (q ≤ 0.05, log2 ratio ≤ -1)
# Details in all cases: compound concentration: 200 uM; treatment time: 3 h
# OTUD6B = molecular target: T1, OTUD6B (UniProt Q8N6M0)
# T1 sequence (whole entry): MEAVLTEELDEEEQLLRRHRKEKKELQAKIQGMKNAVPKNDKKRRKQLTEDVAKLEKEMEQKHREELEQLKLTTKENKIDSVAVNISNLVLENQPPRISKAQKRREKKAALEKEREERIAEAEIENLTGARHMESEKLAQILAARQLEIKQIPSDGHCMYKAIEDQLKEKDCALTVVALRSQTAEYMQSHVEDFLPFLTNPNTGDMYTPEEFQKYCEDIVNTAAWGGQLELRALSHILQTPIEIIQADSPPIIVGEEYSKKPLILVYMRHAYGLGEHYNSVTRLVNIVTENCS
# Summary of the method: (§1)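 Average log2 ratios of fragment over vehicle were obtained by unpaired t-test from global-median-normalised Spectronaut label-free quantities. Proteins with ≥2 unique peptides were included. HEK293T lysate (495 µg per sample) was treated in triplicate with fragment at 200 µM or vehicle for 3 h, then with Biotin-Ahx-Ub-VS at 0.5 µM final for 1 h, and labelled DUBs were NeutrAvidin-enriched and run by diaPASEF LC-MS/MS.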
# OTUD7B = molecular target: T2, OTUD7B (UniProt Q6GQQ9)
# T2 sequence (whole entry): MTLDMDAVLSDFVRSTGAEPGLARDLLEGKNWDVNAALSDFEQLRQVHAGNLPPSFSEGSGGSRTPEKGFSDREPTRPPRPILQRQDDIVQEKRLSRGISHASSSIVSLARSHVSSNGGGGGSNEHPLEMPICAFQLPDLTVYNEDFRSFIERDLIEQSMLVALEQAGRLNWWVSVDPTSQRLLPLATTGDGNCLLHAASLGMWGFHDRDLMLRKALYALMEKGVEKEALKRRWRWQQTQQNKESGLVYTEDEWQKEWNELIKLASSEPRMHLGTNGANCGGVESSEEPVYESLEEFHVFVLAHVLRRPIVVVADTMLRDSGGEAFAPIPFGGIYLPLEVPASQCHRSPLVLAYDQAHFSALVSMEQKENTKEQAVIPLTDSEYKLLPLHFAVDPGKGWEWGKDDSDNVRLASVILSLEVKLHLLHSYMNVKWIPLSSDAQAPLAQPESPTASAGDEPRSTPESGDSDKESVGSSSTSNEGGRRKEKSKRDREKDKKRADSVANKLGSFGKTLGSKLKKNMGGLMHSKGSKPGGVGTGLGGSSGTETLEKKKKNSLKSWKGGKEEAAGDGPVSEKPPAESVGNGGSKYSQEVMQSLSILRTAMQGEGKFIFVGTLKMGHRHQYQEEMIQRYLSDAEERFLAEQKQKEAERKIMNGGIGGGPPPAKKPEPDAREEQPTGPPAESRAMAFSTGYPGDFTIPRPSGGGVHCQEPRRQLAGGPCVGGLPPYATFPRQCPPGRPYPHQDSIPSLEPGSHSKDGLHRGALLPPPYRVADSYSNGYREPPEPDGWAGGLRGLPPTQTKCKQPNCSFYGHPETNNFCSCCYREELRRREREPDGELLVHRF
# Summary of the method: as §1
# PRPF8 = PRPF8 (UniProt Q6P2Q9)
# Summary of the method: as §1
# PSMD7 = molecular target: T3, PSMD7 (UniProt P51665)
# T3 sequence (whole entry): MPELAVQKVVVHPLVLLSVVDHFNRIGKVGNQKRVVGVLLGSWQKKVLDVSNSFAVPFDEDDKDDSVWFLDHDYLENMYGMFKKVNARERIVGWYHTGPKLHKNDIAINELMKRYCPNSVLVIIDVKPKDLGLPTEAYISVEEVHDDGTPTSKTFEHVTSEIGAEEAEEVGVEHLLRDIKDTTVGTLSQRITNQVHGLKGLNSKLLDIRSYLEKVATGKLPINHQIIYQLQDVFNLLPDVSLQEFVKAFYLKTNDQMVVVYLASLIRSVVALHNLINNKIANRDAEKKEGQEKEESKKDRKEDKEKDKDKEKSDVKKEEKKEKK
# Summary of the method: as §1
# UCHL1 = UCHL1 (UniProt P09936)
# Summary of the method: as §1
# UCHL3 = molecular target: T4, UCHL3 (UniProt P15374)
# T4 sequence (whole entry): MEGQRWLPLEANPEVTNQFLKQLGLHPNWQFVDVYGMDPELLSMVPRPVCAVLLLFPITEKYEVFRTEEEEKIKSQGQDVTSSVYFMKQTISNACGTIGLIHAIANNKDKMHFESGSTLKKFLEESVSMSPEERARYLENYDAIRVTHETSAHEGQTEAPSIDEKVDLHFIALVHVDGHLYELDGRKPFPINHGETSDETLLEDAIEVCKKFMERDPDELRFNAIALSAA
# Summary of the method: as §1
# UCHL5 = molecular target: T5, UCHL5 (UniProt Q9Y5K5)
# T5 sequence (whole entry): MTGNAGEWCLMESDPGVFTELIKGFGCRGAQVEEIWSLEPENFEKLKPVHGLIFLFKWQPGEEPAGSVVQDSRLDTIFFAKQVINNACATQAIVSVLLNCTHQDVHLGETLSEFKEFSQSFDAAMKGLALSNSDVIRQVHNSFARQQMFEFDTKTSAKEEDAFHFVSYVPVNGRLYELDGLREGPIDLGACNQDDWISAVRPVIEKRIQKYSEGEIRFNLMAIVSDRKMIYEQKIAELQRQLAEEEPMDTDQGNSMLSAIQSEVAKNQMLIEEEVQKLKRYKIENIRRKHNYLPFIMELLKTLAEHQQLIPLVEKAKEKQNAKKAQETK
# Summary of the method: as §1
# USP10 = USP10 (UniProt Q14694)
# Summary of the method: as §1
# USP15 = molecular target: T6, USP15 (UniProt Q9Y4E8)
# T6 sequence (whole entry): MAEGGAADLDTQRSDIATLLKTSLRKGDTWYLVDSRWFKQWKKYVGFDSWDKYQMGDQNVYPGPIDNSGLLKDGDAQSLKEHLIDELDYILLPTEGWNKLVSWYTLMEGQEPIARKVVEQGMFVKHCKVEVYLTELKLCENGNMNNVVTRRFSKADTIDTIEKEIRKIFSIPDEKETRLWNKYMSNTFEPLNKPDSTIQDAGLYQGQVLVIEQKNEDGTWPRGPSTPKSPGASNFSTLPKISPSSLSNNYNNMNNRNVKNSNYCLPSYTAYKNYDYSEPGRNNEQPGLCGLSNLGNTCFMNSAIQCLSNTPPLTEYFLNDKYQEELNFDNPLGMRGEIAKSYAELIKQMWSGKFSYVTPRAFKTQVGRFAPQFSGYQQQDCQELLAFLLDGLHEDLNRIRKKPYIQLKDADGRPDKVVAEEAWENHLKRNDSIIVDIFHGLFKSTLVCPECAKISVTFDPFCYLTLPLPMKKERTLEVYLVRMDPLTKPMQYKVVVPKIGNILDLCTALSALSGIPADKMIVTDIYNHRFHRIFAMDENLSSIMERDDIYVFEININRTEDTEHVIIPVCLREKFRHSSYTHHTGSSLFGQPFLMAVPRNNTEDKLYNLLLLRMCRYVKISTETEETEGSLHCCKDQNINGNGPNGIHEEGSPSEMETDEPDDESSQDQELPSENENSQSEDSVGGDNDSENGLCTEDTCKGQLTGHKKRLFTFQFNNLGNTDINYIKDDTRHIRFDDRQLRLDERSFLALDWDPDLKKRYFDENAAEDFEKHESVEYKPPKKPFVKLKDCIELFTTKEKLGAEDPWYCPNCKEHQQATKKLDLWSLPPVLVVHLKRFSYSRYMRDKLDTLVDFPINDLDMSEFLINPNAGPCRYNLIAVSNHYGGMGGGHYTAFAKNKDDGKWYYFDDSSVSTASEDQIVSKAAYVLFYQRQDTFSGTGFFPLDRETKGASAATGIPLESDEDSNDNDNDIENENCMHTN
# Summary of the method: as §1
# USP16 = USP16 (UniProt Q9Y5T5)
# Summary of the method: as §1
# Sequence of USP10 (Q14694 whole entry): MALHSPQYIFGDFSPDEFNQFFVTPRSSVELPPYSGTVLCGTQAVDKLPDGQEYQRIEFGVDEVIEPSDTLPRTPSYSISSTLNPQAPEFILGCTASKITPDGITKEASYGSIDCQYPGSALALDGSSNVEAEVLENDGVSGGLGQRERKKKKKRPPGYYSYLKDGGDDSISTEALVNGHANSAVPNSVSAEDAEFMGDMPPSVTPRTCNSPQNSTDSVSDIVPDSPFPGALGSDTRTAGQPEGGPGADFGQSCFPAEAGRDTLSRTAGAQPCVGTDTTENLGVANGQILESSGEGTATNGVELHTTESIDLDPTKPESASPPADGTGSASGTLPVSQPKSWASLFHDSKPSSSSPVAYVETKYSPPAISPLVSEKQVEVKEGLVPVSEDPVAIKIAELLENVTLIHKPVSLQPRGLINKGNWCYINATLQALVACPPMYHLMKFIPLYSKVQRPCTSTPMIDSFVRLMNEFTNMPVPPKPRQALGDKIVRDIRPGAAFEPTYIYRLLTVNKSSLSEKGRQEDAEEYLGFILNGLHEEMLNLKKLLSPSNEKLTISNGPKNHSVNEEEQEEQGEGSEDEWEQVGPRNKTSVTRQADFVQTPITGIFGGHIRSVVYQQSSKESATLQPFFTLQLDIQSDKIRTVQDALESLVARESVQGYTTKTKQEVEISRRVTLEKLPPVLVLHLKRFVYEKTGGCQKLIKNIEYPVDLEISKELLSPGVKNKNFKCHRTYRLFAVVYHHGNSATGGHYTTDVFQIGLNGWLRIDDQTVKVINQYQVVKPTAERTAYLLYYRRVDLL
# Sequence of USP16 (Q9Y5T5 whole entry, looked up): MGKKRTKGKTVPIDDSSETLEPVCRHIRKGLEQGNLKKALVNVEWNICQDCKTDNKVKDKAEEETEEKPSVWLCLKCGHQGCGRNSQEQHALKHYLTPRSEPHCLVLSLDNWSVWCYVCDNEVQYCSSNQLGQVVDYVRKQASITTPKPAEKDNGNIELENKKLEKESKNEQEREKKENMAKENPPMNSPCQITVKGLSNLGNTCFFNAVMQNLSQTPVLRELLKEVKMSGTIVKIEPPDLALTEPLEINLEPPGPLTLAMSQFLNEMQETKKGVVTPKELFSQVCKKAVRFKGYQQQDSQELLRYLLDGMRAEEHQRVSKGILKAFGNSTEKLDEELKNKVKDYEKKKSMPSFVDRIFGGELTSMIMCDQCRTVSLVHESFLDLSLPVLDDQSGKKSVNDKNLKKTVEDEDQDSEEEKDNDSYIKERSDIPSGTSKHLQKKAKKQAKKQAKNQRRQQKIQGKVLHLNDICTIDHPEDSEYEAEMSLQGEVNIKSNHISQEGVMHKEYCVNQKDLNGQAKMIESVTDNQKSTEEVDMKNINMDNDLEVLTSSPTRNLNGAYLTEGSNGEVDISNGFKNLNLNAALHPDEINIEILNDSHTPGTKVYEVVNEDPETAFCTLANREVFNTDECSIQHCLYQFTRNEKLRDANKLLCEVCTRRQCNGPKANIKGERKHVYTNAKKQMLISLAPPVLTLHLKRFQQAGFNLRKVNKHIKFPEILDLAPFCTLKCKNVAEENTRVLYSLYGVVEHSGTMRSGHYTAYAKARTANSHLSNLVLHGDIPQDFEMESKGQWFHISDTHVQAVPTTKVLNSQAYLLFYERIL
# Sequence of UCHL1 (P09936 whole entry, looked up): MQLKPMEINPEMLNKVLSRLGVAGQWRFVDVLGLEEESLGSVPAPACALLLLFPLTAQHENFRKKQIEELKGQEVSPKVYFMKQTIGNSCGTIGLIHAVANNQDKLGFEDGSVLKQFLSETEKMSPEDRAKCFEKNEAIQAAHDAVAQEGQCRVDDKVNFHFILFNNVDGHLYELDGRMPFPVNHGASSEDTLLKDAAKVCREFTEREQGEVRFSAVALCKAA
smiles,measurement,setting,value
CS(=O)(=O)N1CCCN(C(=O)CCl)CC1,log2 ratio of Biotin-Ahx-Ub-VS probe labelling,OTUD6B,-0.512
same,log2 ratio of Biotin-Ahx-Ub-VS probe labelling,OTUD7B,-0.631
same,log2 ratio of Biotin-Ahx-Ub-VS probe labelling,PRPF8,-0.104
same,log2 ratio of Biotin-Ahx-Ub-VS probe labelling,PSMD7,-0.148
same,log2 ratio of Biotin-Ahx-Ub-VS probe labelling,UCHL1,-1.95 (active)
same,log2 ratio of Biotin-Ahx-Ub-VS probe labelling,UCHL3,0.112
same,log2 ratio of Biotin-Ahx-Ub-VS probe labelling,UCHL5,-0.235
same,log2 ratio of Biotin-Ahx-Ub-VS probe labelling,USP10,-0.0225
same,log2 ratio of Biotin-Ahx-Ub-VS probe labelling,USP15,-0.193
same,log2 ratio of Biotin-Ahx-Ub-VS probe labelling,USP16,0.245
